Most compounds without a hit are left out; they make up all but 6.1% or so of the library.
VP16 counter = Gal4-VP16 reporter inhibition counter-screen; Drosophila S2 Gal4-VP16 UAS-luciferase, luminescence, 20 h; Potency, µM (top dose mostly 53.6 µM), for the others: at the top dose activity, negative = inhibition, actives largely listed as inhibitors; 3.5% of 310,000 active;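 further: Gal4-VP16 expression switched on by copper sulfate through the metallothionein promoter; on the % scale 0 is the no-effect control and ±100 the full control effect; nearly all actives have a fitted effect of over 50% in size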
HepG2 tox = kills HepG2 cells in TGF-b inhibitor counter-screen | HepG2 CAGA-GFP viability, ATP luminescence, 18 h | AID 588856 | 0.76% of 410,000 active | Potency, µM (top dose mostly 46.1 µM), for the others: at the highest dose activity change, negative = cytotoxicity, usual class: cytotoxic
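CellTiter-Glo luminescence gave cytotoxicity after 18 hours at 37 degrees C. The cells were HepG2 CAGA-GFP in 1% FBS DMEM, stimulated with 500 pg/mL TGF-beta after compound addition. %Activity was normalised to no-cell wells (complete cell-killing) and DMSO (no toxicity), and curves were fitted and classified.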
RORg inh = inhibitors of mouse ROR gamma transcriptional activity. P51450. Drosophila S2 Gal4-RORgamma UAS-luciferase reporter, 20 h. Potency, µM (series often up to 53.6 µM), without a hit: top-dose activity change, negative = inhibition, usual class: inhibitors. 5.4% of 310,000 active. AID 2551; further: on the % scale 0 is the no-effect control and ±100 the full control effect; nearly all actives have a fitted effect of over 60% in size
Target sequence (P51450 whole entry, looked up, the tested form may be a part): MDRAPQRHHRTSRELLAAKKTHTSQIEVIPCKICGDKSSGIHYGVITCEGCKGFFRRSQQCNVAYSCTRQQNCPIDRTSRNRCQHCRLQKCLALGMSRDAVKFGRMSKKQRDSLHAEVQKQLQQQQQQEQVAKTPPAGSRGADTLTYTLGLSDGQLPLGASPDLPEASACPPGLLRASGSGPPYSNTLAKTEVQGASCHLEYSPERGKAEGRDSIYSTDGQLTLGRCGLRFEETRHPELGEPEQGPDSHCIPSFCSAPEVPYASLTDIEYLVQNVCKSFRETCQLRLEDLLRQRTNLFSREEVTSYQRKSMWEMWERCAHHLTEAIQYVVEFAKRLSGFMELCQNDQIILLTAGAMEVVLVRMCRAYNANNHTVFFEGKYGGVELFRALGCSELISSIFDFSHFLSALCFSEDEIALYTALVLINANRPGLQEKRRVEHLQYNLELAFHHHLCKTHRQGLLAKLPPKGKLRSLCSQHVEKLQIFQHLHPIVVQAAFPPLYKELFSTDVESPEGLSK
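Luminescence from a UAS-regulated Photinus luciferase reporter in stably transfected Drosophila Schneider cells is measured; decreased signal marks ROR gamma inhibition. Fusion expression is induced by 700 uM copper sulfate for 20 hr.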
TGFb inhibitor = inhibitors of TGF-b signaling | HepG2 CAGA-GFP TGF-b/SMAD3 reporter, GFP fluorescence, 18 h; TGF-beta stimulated, 500 pg/mL final | Potency, µM (top dose mostly 46.1 µM), for the others: at the top dose activity, negative = inhibition, actives largely listed as inhibitors | 1.2% of 410,000 active | AID 588855; further: on the % scale 0 is the no-effect control and ±100 the full control effect; nearly all actives have a fitted effect of over 65% in size
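HEPG2 CAGA-GFP reporter cells (1000/well, DMEM with 1% FBS) received compounds, then recombinant TGF-beta at 500 pg/mL final for 18 hours at 37 degrees C. Per-cell GFP summed per well was normalised to unstimulated and stimulated DMSO controls before curve fitting.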
ATXN2 expr inh = inhibitors of ATXN2 expression. HEK-293 ATXN2-luciferase reporter, luminescence, 24 h. Potency, µM (titrated, usually from 57 µM), inactives show at the top dose activity change, negative = inhibition, actives largely listed as inhibitors. 0.72% of 360,000 active; further: on the % scale 0 is the no-effect control and ±100 the full control effect; nearly all actives have a fitted effect of over 55% in size
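ATXN2-luciferase reporter cells (luciferase flanked by upstream and downstream ATXN2 gene portions) were treated 24 h at 37 °C with compounds at up to 57 uM. SteadyGlo luminescence gave expression; GF-AFC fluorescence gave viability.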
S2 tox = viability counter-screen for ATXN expression inhibitors; S2 cells (HEK-293 line with an ATXN2-luciferase reporter) viability, CellTiter-Fluor protease fluorescence, 24 h; Potency, µM (top dose mostly 56.7 µM), actives largely listed as cytotoxic; 0.49% of 400,000 active; further: nearly all actives have a fitted effect of over 40% in size
Active calls of the source: *; i = inactive; ? = inconclusive; / = no result given; [ ] = dose if it differs, or a comment. The call rests on the fitted dose curve; in most records, active means well fitted curve in the direction sought with a large enough effect; inconclusive means small, poorly fitted or top-dose-only effect, or another doubt; inactive means no such curve, though single readings can be large; an effect the other way counts as inactive or inconclusive. Potency means the concentration at half of the fitted maximal effect.

SMILES	VP16 counter	HepG2 tox	RORg inh	TGFb inhibitor	ATXN2 expr inh	S2 tox
COc1ccccc1C(=O)NCCC(=O)NCCc1ccccc1	2%	-1%	-1%	3%	9%	i
Cn1cc(CNCc2cn[nH]c2-c2ccc(F)cc2)c(-c2ccc3c(c2)OCCO3)n1	0%	-3%	12%	3%	-13%	i
COc1ccc2nc(Cl)cc(Cl)c2c1	-1%	-48%	15%	-4%	5%	i
Cc1cccnc1NC(=S)NC(=O)c1cccs1	10µM*	-4%	4µM*	?	113%	i
Cc1ccc(F)c(NC(=S)Nc2cccc3ccccc23)c1	?	/	11µM*	/	/	/
COc1ccccc1N(CC(=O)N/N=C/c1c(O)ccc2ccccc12)S(C)(=O)=O	?	-1%	13µM*	-20%	8.9µM*	i
COc1ccc(/C=N/NC(=S)Nc2ccccc2[N+](=O)[O-])cc1O	3.2µM*	-26%	5.6µM*	?	40%	?
O=C(CC1SC(=NCCc2ccccc2)N(/N=C/c2cccs2)C1=O)Nc1ccc(Cl)cc1 (centres undefined)	0.79µM*	29%	0.5µM*	3%	-17%	i
Cc1cc(C)n(Cc2n[nH]c(=S)n2Cc2ccccc2)n1	?	11%	11µM*	3%	1%	?
CCC(=O)NC(c1ccco1)c1cc(Cl)c2ccccc2c1O (centres undefined)	/	-23%	/	?	-12%	i
Cn1cnc([N+](=O)[O-])c1S(=O)(=O)c1cccc(Cl)c1	5µM*	-107%	2.8µM*	?	?	/
CCCC[C@@H]1CN2[C@H](c3ccc(Br)cc3)[C@@H](C)CC[C@H]2C(=O)O1	3%[10 µM]	/	-11%[10 µM]	/	/	/
CC(C)(C)c1ccc(C(=O)NNC(=S)NCC2CCCO2)cc1 (centres undefined)	?	5%	4µM*	5%	10%	i
COc1cc(/C=C2/SC(=S)N(Cc3ccccc3)C2=O)ccc1O	-16%	-71%	?	38%	6%	?
COc1ccc(CCNCC(O)Cn2c3ccccc3c3ccccc32)cc1OC (centres undefined)	?	11µM*	?	?	?	?
O=C1C=CCC(/C=C/c2ccccc2)O1 (centres undefined)	?	13µM*	?	?	5µM*	?
CCOC(=O)Cc1[nH]nc2c1C(c1cccc(OC)c1OC)C(C#N)=C(N)O2 (centres undefined)	-1%	3%	-7%	-2%	-2%	i
CCN1CCN(C(CNS(=O)(=O)c2ccc(Cl)cc2)c2ccccc2)CC1 (centres undefined)	-4%	-12%	-15%	0%	-12%	i
C[C@@H]1CN([C@H](C)CO)S(=O)(=O)c2ccc(Br)cc2O[C@@H]1CN(C)C(=O)Nc1ccc(C(F)(F)F)cc1	/	-39%	/	?	?	22µM*
Cc1cccc(-n2c(N)cc(=O)[nH]c2=S)c1C	7%	-8%	-15%	7%	-5%	i
CCOc1ccc(CNC(=O)Cn2ccc3cc(S(=O)(=O)N4CCCCC4)ccc32)cc1	/	-20%	/	-30%	-28%	?
CCOc1ccc(C(=O)NCCn2cc(SCC(=O)Nc3ccccc3)c3ccccc32)cc1	/	-14%	/	10µM*	?	?
CCOC(=O)C1CCN(C(=O)c2ccc3c(=O)n4nc(Nc5ccccc5OC)sc4nc3c2)CC1	/	-12%	/	-4%	/	i
COc1ccc(CNC(=S)Nc2ccc3nc(N4CCN(C)CC4)cc(C)c3c2)cc1	-1%	-51%	-29%	?	-1%	i
CC(/C=N/NC(=O)c1nnn(-c2nonc2N)c1C(C)C)=C\c1ccccc1	4%	-38%	12%	16µM*	/	?
SMILES	VP16 counter	HepG2 tox	RORg inh	TGFb inhibitor	ATXN2 expr inh	S2 tox
COC(=O)c1ccc(NC(=O)C[n+]2ccccc2)cc1	-3%	0%	14%	0%	6%	i
Cc1ccc(-n2c([C@@H]3C[C@H]3c3ccccc3)n[nH]c2=S)cc1	?	-3%	2.8µM*	9%	10%	i
O=C(CSC(=S)N1CCOCC1)Nc1nc(=O)c2ccccc2s1	10µM*	/	13µM*	/	/	/
COc1cc(OC)c(OC)cc1CN1CCCC(c2nc(C)ncc2-c2ccc(F)cc2)C1 (centres undefined)	/	/	/	/	/	i
Cc1cccc(CS(=O)(=O)c2nnc([C@H](Cc3ccccc3)NC(=O)OC(C)(C)C)o2)c1	11µM*	-101%	11µM*	?	7.9µM*	8.9µM*
COc1cc(C=NNc2ccccc2)ccc1OC(=O)c1ccccc1	/	-2%	/	0%	/	?
Cc1cc(N(C)C)cc(C)c1/C=C/c1ccnc2ccccc12	/	-34%	/	?	/	/
CCc1ccc(Nc2nnc(SCC(=O)Nc3ccc(C(=O)O)cc3)s2)cc1	7.1µM*	-6%	5µM*	5%	19%	i
Cc1[nH]n(-c2ccccc2)c(=S)c1C=Nc1cccc([N+](=O)[O-])c1	7.1µM*	-21%	1.8µM*	?	-15%	?
CCOC(=O)CNC(=O)c1sc(NC(=O)c2ccccc2F)nc1C	2.5µM*	-28%	?	4%	6%	i
O=C(CNc1cccc2ccccc12)N/N=C/c1ccc(OC(=O)/C=C/c2ccco2)cc1	-14%	-18%	43%	-1%	-15%	i
COc1ccc(-c2nc3ccccc3s2)cc1O	8.9µM*	-29%	10µM*	-23%	-22%	i
CCS(=O)(=O)N1CC(CC#N)(n2cc(-c3ncnc4[nH]ccc34)cn2)C1	/	/	/	/	15%	/
Cc1ccc(NC(=O)Cn2c(=O)n(Cc3ccc4c(c3)OCO4)c(=O)c3ccccc32)c(C)c1	/	0%	/	9%	6%	i
COc1ccc(C)cc1NC(=O)c1cc2c(=O)n3cccc(C)c3nc2s1	/	-14%	/	-6%	-2%	i
CCCCNC(=O)CCC(=O)Nc1ncc(-c2ccc(C)cc2)n1C	4µM*	-12%	2µM*	3%	23%	?
COc1cccc(NC(=O)Nc2nc(SC)ns2)c1	?	-42%	?	?	42%	i
CN(C)CC(=O)Nc1nc(-c2ccccc2)cs1	?	4%	11µM*	-6%	33%	i
CCC(C)c1ccc(C(C)NC(=S)NC2CCCCC2)cc1 (centres undefined)	2µM*	-14%	2.8µM*	?	?	i
